This is an account of results in the supplement of paper PMC3334620.

In all, about 33,000 sequences were measured (“E-score (-0.5 to 0.5)”: median about -0.035, highest 2% from about 0.35 on). Shown is part of a subset that was picked to be rich in the highest values.

The target in this assay is T1, Pdr3 (UniProt P33200).
T1 sequence: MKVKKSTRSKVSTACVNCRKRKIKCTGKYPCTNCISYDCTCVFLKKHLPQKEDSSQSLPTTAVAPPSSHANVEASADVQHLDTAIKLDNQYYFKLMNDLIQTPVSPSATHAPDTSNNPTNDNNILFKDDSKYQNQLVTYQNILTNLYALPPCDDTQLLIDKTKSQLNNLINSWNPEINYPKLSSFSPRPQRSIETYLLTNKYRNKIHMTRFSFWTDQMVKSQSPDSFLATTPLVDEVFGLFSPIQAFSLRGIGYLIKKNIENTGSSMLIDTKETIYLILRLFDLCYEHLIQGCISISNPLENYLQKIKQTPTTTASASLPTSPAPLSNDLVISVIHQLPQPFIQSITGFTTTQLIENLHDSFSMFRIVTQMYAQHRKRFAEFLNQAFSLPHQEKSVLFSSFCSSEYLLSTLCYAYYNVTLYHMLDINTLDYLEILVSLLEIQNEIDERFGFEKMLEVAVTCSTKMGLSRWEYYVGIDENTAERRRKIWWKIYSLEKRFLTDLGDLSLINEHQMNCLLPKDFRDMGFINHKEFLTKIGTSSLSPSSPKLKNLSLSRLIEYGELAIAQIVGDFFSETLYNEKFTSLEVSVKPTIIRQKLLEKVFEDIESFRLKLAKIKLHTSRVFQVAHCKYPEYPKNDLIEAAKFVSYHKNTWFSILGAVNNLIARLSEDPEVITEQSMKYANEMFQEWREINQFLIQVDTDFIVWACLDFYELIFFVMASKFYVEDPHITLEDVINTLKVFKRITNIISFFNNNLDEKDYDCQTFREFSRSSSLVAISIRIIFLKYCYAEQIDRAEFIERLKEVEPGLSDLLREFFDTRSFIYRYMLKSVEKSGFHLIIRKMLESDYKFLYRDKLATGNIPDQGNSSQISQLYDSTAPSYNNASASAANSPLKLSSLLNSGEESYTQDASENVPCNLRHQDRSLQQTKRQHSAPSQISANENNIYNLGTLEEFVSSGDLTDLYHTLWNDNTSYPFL
Description: PBM E-score (8-mer binding enrichment) (E-score (-0.5 to 0.5)); higher = stronger / more preferred TF binding. The note with it: protein concentration: 200 nM; construct: GST-full length. The procedure, abridged: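 Detection of bound protein used fluorescent anti-GST, with scans normalised by masliner. The proteins were GST-tagged yeast transcription factors applied at about 100-200 nM to universal all-10-mer Agilent arrays made double-stranded by primer extension. Each ungapped eight-base word, pooled with its reverse complement, was scored with an E-score from the Universal PBM Analysis Suite.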
Take AAATCGGA: the “PBM E-score” value was 0.326.
The value for AGGCGCAC was 0.147.
TTAGCGAA: the “PBM E-score” value is 0.0125.
The value for ACCGGACG was 0.311; that for ACCTTTAA was -0.0915; that for AGACGGGC was 0.0159.
As to CCCCCGGC, the “PBM E-score” value is 0.037.
The value for ATGTCTGA was -0.106.
The same measure for CGACGGAA: 0.439; for ACTCCGTA: 0.13.
The value for ATTCCCTA was 0.0152; that for AGCAGCAC was -0.129; that for ACCTCTTC was -0.0577.
Consider AGCGGTCC, for which the “PBM E-score” value is 0.0698.
Take CTTCACAC: the “PBM E-score” value was -0.201.
As for GCAGTCGC, the “PBM E-score” value worked out at -0.0644.
In the case of ACTAAACT, the “PBM E-score” value is -0.121.
Regarding AGCGCGGG, the “PBM E-score” value is 0.324.
For CGATTCCC, the “PBM E-score” value was found to be 0.181.
The same measure for AGCGGGCA: -0.048.
The value for CGCGGCTC was 0.344; that for CTTTCCGA was 0.413; that for ACGGAAAT was 0.452.
For ACTAGGGA, the “PBM E-score” value turned out to be -0.253.
The value for CGAACCGA was 0.15; that for AAAAGAGT was -0.208.
Turning to CGGGATAA, the “PBM E-score” value was 0.408.
For the sequence TTCAGAAA, the “PBM E-score” value is -0.195.
The same measure for CGAGGTAA: 0.0804.
The value for CGGGATTC was 0.382; that for ATTCGGAA was 0.415; that for GAGCGGGC was 0.113.
The value for ACCATACG was -0.0138; that for CGGATATA was 0.346; that for TGCCGGCA was 0.385.
For CGAACTCG, the “PBM E-score” value was 0.17.
The value for GGCGGACC was 0.357.
The value for GCCGTCAA was -0.048; that for ACTTCCCG was 0.291.
The value for CAGGAGAG was -0.174; that for CCTTTAGA was -0.22.
Regarding GCAGGATA, the “PBM E-score” value is -0.0657.
The same measure for GAGAAAAA: 0.176.
The value for CATTCCGG was 0.451; that for CCGGAGCC was 0.403; that for AGTCCGCG was 0.364.
ACGGAGAC: the “PBM E-score” value was 0.321.
On to ACGTAGCT, for which the “PBM E-score” value is -0.31.
The same measure for GGGGGAGA: -0.00585; for GGTCCGCA: 0.28; for ATCGACCA: -0.176.
The same measure for AGCCTTAG: -0.37; for ATTGCACC: -0.0754.
The same measure for AAGCCCGC: 0.213; for ACCGCGTA: 0.174.
With AACCTTTG, the “PBM E-score” value was -0.165.
For the sequence GATCTACC, the “PBM E-score” value turned out to be 0.00285.
As to CTCCGGGC, the “PBM E-score” value was 0.236.
The value for CAACGGAC was 0.261.
The same measure for ATTCGGTC: 0.0502; for GCTTTCAC: -0.107; for AATCCGTG: 0.237.
Take ATCTCCGG: the “PBM E-score” value was 0.4.
As to AACCTCCG, the “PBM E-score” value came out at 0.219.
Take ACGTGGAG: the “PBM E-score” value is -0.132.
The same measure for AGGAACAG: -0.195.
The value for CCCCCTAG was -0.342.
Take GAAACTCC: the “PBM E-score” value amounted to 0.0961.
The value for GAGCCGCA was 0.044.
The same measure for GAGATAAA: 0.122.
The same measure for CCCAACCG: 0.00518; for GTCCCGGA: 0.394.
With ATCCCGCA, the “PBM E-score” value was found to be 0.21.
As to AGACTACT, the “PBM E-score” value came out at -0.173.
The value for ATATCCCC was 0.0317; that for GCCCGGCA was 0.225.
The value for AGCCAGCT was -0.164; that for CTGAACTC was -0.215; that for CCGCACTA was 0.241.
The same measure for ATCCGAAT: 0.365; for AGGAAGAC: -0.246; for ACCTCGGC: 0.307.
Consider CCCGAATA, for which the “PBM E-score” value is 0.14.
The value for ACTCCAGT was -0.118; that for ACATCCAC was -0.04.
The same measure for GATCCCAA: 0.0388.
